# The list is not random: actives were taken first. Their share in the collection is about 9.7%.
# M1 antag: blocks the rat M1 muscarinic receptor response to acetylcholine | CHO-M1 cells, Fluo-4 calcium, ACh EC80 antagonist mode; hits give low values | B-score at 10 µM | actives 3.4% (n = 64,000) | AID 628;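 active = calcium fluorescence response, raw or row-and-column corrected B-score, differing from the plate sample mean either way at a set confidence level, mostly lower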
# M1 agonist: activates the M1 muscarinic receptor | B-score at 10 µM | actives 3% (n = 64,000) | AID 626 | CHO-M1 cells, Fluo-4 calcium fluorescence, agonist mode; hits give high values;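 active = fluorescence rise, raw or as B-score row- and column-corrected plate score, outside the 99.7% band of its plate's samples, either direction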
# Fluor 339 460: intrinsic fluorescence of library compounds, ex339/em460 – biochemical, MLSMR library, data from DPM-DC assay, artefact control, profiling panel | compound autofluorescence, ex339/em460 nm, NADH buffer; hits give high values; 1 = no-compound wells, NADH background | fluorescence fold increase at 10 µM | actives 5.5% (n = 65,000) | AID 709;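 active = at 10 µM, mean starting fluorescence two-fold or more over control wells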;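 note: signal is the first read of a kinetic run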
# BAP1 inh: human BAP1 deubiquitinase inhibition. Q92560. calls only at 20 µM. actives 0.48% (n = 72,000). recombinant BAP1, Ub-AMC hydrolysis fluorescence kinetic; hits give low values. AID 436;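 active = activity remaining at or below 50% of control, provided the compound also passes the data quality filters; inactive = the rest, including low values that fail the filters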
# Target sequence (Q92560 whole entry, looked up): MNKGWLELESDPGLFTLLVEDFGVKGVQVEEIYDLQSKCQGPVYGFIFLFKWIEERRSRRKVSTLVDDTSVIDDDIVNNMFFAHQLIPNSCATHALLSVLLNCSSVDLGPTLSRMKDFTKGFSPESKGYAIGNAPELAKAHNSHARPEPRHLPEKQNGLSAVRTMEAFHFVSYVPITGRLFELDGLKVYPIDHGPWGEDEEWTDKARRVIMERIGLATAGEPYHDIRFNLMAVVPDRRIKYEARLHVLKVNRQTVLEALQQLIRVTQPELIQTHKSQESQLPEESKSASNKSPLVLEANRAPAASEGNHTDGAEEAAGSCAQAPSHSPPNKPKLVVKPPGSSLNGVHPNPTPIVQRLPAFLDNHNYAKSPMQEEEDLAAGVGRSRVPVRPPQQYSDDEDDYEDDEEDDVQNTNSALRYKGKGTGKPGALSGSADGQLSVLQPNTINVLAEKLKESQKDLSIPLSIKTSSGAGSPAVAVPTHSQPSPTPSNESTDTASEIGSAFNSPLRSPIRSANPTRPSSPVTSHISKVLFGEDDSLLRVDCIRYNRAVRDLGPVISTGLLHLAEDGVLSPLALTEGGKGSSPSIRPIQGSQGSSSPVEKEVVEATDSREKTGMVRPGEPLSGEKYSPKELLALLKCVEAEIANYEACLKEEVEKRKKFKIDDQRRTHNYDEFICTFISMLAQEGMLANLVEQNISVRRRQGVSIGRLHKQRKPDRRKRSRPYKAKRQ
# A340 absorber: compound absorbs light at 340 nm. fold change at 10 µM. 65,000 tested, under 10 active. compound absorbance at 340 nm, fold over control;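 active = at 10 µM dose, initial 340 nm absorbance at least 2 fold that of control wells; inactive = change under 2 fold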;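 note: initial absorbance extrapolated from kinetic A340 decline of NADH oxidation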
# WNV protease inh: inhibitors of West Nile virus NS2B-NS3 protease; P06935; WNV NS2B-NS3 protease, fluorogenic substrate Ex360/Em465; hits give low values; z-score (test concentration not listed); actives 0.18% (n = 65,000); AID 577; in the data active = z-score below about -3
# A number is an active result; . = inactive; / = not tested or not shown.
SMILES,M1 antag,M1 agonist,Fluor 339 460,BAP1 inh,A340 absorber,WNV protease inh
N#Cc1nc(Cc2cccc3ccccc23)oc1NCc1ccc(F)cc1,.,.,.,.,.,.
COc1cccc(C(=O)Oc2ccc(N3C(=O)C4CCCCC4C3=O)cc2)c1 (stereo not given),/,/,/,.,/,/
O=C1CC(C(=O)Nc2ccc(O)c(C(=O)O)c2)C(c2ccccc2)O1 (stereo not given),.,.,3.1,.,.,.
CCOC(=O)c1cc2c(=O)n3ccccc3nc2n(Cc2ccccc2Cl)c1=N,.,.,2.3,.,.,.
CC1CC(C)CN(c2nc3c(c(=O)n(C)c(=O)n3C)n2Cc2ccc(Cl)cc2)C1 (stereo not given),/,/,/,.,/,/
O=C(CSc1nnc2c3c4c(sc3ncn12)CCCC4)NCc1ccco1,.,.,.,.,.,.
CCOC(=O)CNC(=O)CSc1nc(N)cc(N)n1,.,.,.,.,.,.
CNc1oc(-c2cccc3ccccc23)nc1C#N,.,.,3.72,.,.,.
CCCOC(=O)C1=C(C)N(C)C(=O)NC1c1ccc(O)c(OC)c1 (stereo not given),/,/,/,.,/,/
CCOC(=O)c1c(C)oc2c1c(C(c1cccnc1)N1CCN(C)CC1)c(O)c1ccccc12 (stereo not given),.,3.4,.,.,.,.
Cc1cc(N)c(-n2cc3c(=O)n(C)c(=O)n(C)c3c2)cc1C,.,.,2.68,.,.,.
O=C(Nc1nnc(Cc2ccccc2)s1)c1ccccc1I,/,/,/,.,/,/
CCN(CC)S(=O)(=O)c1ccc(C(=O)Nc2nnc(-c3ccc(C)cc3)s2)cc1,/,/,/,.,/,/
N=c1oc2ccc3ccccc3c2cc1-c1nnc2n1CCCCC2,.,.,2.09,.,.,.
Cc1nn(-c2ccccc2)c2sc(C(=O)n3cccn3)cc12,.,.,2.24,/,.,.
CCN1C(=O)c2cccc3c(NC(=O)c4cccc(F)c4)ccc1c23,/,/,/,.,/,/
COc1ccc2[nH]c(=O)c(CN(C(=O)COc3ccccc3)C(C)C)cc2c1,.,.,2.65,/,.,.
CCOc1nc(-c2ccc(C)cc2)ccc1-c1noc(-c2cccnc2)n1,.,.,3,.,.,.
COc1ccccc1OCc1nc2c3c(-c4ccccc4)c(-c4ccccc4)oc3ncn2n1,.,.,3.2,.,.,.
Cc1cc(=O)oc2cc(NC(=O)CCCC(=O)O)ccc12,.,.,5,/,.,.
COc1ccc(-c2noc(CCCC(=O)O)n2)cc1,.,.,.,.,.,.
CC1(C)CC(=C2C3C=CC2C2C(=C4CC(C)(C)NC(C)(C)C4)C=CC32)CC(C)(C)N1 (stereo not given),/,/,/,.,/,/
COc1cc(CCC(=O)OCn2nnc3ccccc3c2=O)cc(OC)c1OC,2.65,.,.,.,.,.
COC(=O)C1(C)Nc2ccccc2C(=O)N1c1ccccc1C (stereo not given),.,.,2.1,.,.,.
Cc1cccc(C)c1NC(=O)CSc1nnnn1-c1ccccc1,/,/,/,.,/,/
SMILES,M1 antag,M1 agonist,Fluor 339 460,BAP1 inh,A340 absorber,WNV protease inh
Cc1c(Cc2ccccc2)c(=O)oc2c(C)c(OCc3nn[nH]n3)ccc12,.,.,3.85,/,.,.
Cn1c(C(=O)NCc2ccccn2)cc2c(=O)n3ccccc3nc21,.,.,4.9,/,.,.
Cc1cc(C)nc(Nc2nc(C)c3cc4c(cc3n2)OCO4)n1,.,.,3.5,.,.,.
O=C(Nc1nnc(N=Cc2cccs2)s1)c1ccc(S(=O)(=O)N2CCCCC2)cc1,/,/,/,.,/,/
CCOC(=O)c1c(NC(=O)CSc2nnc(C)c(=O)[nH]2)sc2c1CCN(C)C2,/,/,/,.,/,/
CNc1oc(-c2ccco2)nc1C#N,.,.,3.95,/,.,.
Cc1nc2c(C(=O)O)cnn2c(C)c1Cc1ccccc1F,.,.,.,.,.,.
COCCOC(=O)C1=C(C)NC(=O)NC1c1cccc([N+](=O)[O-])c1 (stereo not given),/,/,/,.,/,/
Cn1c(=O)c(C(=O)NC2CCCCCCC2)c(O)c2ccccc21,.,.,.,.,.,.
NC(=O)c1ccccc1N=Cc1ccccn1,.,.,5.05,/,.,.
Cc1cccc(-c2nc(C#N)c(NC3CCCCC3)o2)c1,.,.,2.1,.,.,.
COc1ccccc1NCC(O)Cn1c2ccc(Cl)cc2c2cc(Cl)ccc21 (stereo not given),/,/,/,.,/,/
CCN1CCN(CCCNC(=O)C2c3ccccc3C(=O)N(C)C2c2ccc(OC)cc2)CC1 (stereo not given),.,.,.,.,.,.
COc1ccc(-n2nnnc2-c2cccc(OC)c2)cc1,.,.,.,.,.,.
COc1cccc(C2/C(=C(\O)c3ccccc3)C(=O)C(=O)N2c2ccccc2)c1 (stereo not given),/,/,/,.,/,/
CCCCCOC(=O)c1cc(=O)[nH]c2ccccc12,.,.,2,.,.,.
CCCCC(=O)Nc1cccc(-c2nnc(-c3ccccc3)o2)c1,.,2.7,.,.,.,.
Cc1[nH]nc(-c2ccc(OC(C)C)cc2O)c1-c1ccccc1,/,/,/,.,/,/
O=C(NCCCN1CCC(Cc2ccccc2)CC1)C1CCC(=O)N1C1CCCC1 (stereo not given),.,.,.,.,.,.
CCCCCCC1CCC(c2ccc(C(N)=O)c(Cl)n2)CC1 (stereo not given),/,/,/,.,/,/
CCOC(=O)c1ccc(NC(=O)C2CCCN2S(=O)(=O)c2ccc(C)cc2)cc1 (stereo not given),/,/,/,.,/,/
COc1ccc(-c2c(NC(C)=O)n(C)c3ccccc3c2=O)cc1,.,.,3.8,/,.,.
Cc1nn(C)cc1CN(C)C(=O)c1cc2nc(-c3ccco3)cc(C(F)(F)F)n2n1,.,.,2.7,.,.,.
Cn1c(=O)c2c(nc(Oc3cccc(C4Nc5ccc6ccccc6c5C5=C4C(=O)CC(C)(C)C5)c3)n2C)n(C)c1=O (stereo not given),/,/,/,.,/,/
COC(=O)C1=C(C)NC2=C(C(=O)CCC2)C1c1cccc(C)n1 (stereo not given),.,.,4,/,.,.
SMILES,M1 antag,M1 agonist,Fluor 339 460,BAP1 inh,A340 absorber,WNV protease inh
Cc1oc2ccc(OC(=O)c3ccc(Br)cc3)cc2c1C(=O)OC(C)C,/,/,/,.,/,/
CNc1oc(-c2cccs2)nc1C#N,.,.,2.38,/,.,.
Cc1ccc(CNc2oc(-c3ccco3)nc2C#N)cc1,.,.,2.1,/,.,.
COC(=O)C1=C(C)NC2=C(C(=O)CC(C)(C)C2)C1c1cccc(C)n1 (stereo not given),.,.,3.7,/,.,.
O=C1CC(N2CCOCC2)C(=O)N1Cc1ccc(N2CCCC2=O)cc1 (stereo not given),.,.,.,.,.,-3.2
CCCCNC(=O)COC(=O)c1cc2c(C)nn(-c3ccccc3)c2s1,.,.,2.55,.,.,.
CCOC(=O)C1=C(C)NC(C)=C(C(=O)OC)C1c1ccc(Cl)cc1 (stereo not given),/,/,/,.,/,/
